Assay outcomes (PubChem)
MCF10A rereplic = induces DNA re-replication in MCF 10a normal breast cells. MCF 10A DNA re-replication, Hoechst nuclear intensity, 48 h. AID 624296. Potency, µM (highest dose often 46.1 µM), for the others: top-dose activity, positive = re-replication, usual class: activators. 350,000 compounds, 2.9% hits; note: % of control where 0% means no effect; nearly all actives have a fitted effect of over 50% in size
HT1080 IDH1KD tx = toxicity to HT-1080 IDH1 knockdown cells (counter line) | HT-1080 IDH1 knockdown viability, ATP luminescence, 48 h | Potency, µM (top dose mostly 46.1 µM), inactives show at the highest dose activity, negative = toxicity, actives largely listed as cytotoxic | 360,000 compounds, 2% hits | AID 686971;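 note: 0% = DMSO wells and -100% = cell-free medium wells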
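In this qHTS, HT-1080 cells depleted of IDH1 are exposed for 48 h at 37 °C to compound titrations. Toxicity is scored from CellTiter-Glo luminescence, with DMSO as full viability and medium alone as none.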
HT1080NT lethal = kills 2HG-producing HT-1080-NT fibrosarcoma cells; HT-1080-NT fibrosarcoma viability, CellTiter-Glo ATP luminescence, 48 h; Potency, µM (titrated, usually from 46.1 µM), for the others: at the top dose activity, negative = less viability, usual class: cytotoxic; 360,000 compounds, 1.6% hits;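 note: NT is the 2HG producing partner of a matched IDH1 knockdown line; 0% = DMSO-treated cells and -100% = media-only wells without cells; nearly all actives have a fitted effect of over 55% in size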
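Luminescent CellTiter-Glo readout after 48 hours of compound exposure at 37 degrees C defined viability of HT-1080-NT cells. Activity was normalized to DMSO wells and cell-free media wells; concentration-response curves were fitted and assigned curve classes.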
KB-3-1 tox = kills parental KB-3-1 adenocarcinoma cells; KB-3-1 viability, CellTiter-Glo ATP luminescence, 72 h; Potency, µM (top dose mostly 46.1 µM), usual class: cytotoxic; 400,000 compounds, 1.4% hits; note: % is set by controls: 0 for no effect and ±100 for the full control effect; nearly all actives have a fitted effect of over 60% in size
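Luminescent ATP read-out (CellTiter-Glo) measures survival of drug-naive KB-3-1 cells after 72 h compound exposure at 37 °C. Titration series was screened from lowest to highest concentration, with DMSO vehicle plates as background controls.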
KB-V1 cytotox = kills drug-selected multidrug resistant KB-V1 cells. Potency, µM (titrated, usually from 46.1 µM), hits mostly cytotoxic. AID 1347076. KB-V1 MDR cells viability, CellTiter-Glo, 72 h. 400,000 compounds, 3.4% hits; note: % is set by controls: 0 for no effect and ±100 for the full control effect; nearly all actives have a fitted effect of over 60% in size
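KB-V1, DMEM (no phenol red) + 10% FBS; cpd pin-transferred, titration series; 72 h, 37 degrees C; CellTiter-Glo, luminescence. Data normalized, curve-fit.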
SW480 rerep = DNA re-replication induction in SW480 cells; 340,000 compounds, 1.8% hits; Potency, µM (top dose mostly 46.1 µM), inactives show at the highest dose re-replication activation, usual class: activators; AID 624297; SW480 DNA re-replication, Hoechst DNA content imaging, 48 h; note: % of control where 0% means no effect; nearly all actives have a fitted effect of over 55% in size
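250 cells/well; 23 nL cpd via pin tool; 48 hr, 37 C, 5% CO2; Hoechst 40 min; imager read of total nuclear intensity, ex 405/em 500-530 nm.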
* marks the source's active call; other numbers are inactive results; i = inactive; ? = inconclusive; . = no result shown; [ ] = another dose, or the depositor's remark. Only some compounds are listed: those with a hit (about 7.9% of all), similar ones and a draw of the others. Calls come from the whole dose curve; as a rule, active = well fitted curve in the direction sought with a large enough effect; inconclusive = small, poorly fitted or top-dose-only effect, or another doubt; inactive = no such curve, though single readings can be large; an effect the other way counts as inactive or inconclusive. Potency is the fitted concentration of half-maximal effect.

SMILES | MCF10A rereplic | HT1080 IDH1KD tx | HT1080NT lethal | KB-3-1 tox | KB-V1 cytotox | SW480 rerep
CC(C)(C)c1cc(NC(=O)c2ccco2)no1 | 1.2% | -7.5% | -2.7% | i | i | -5.7%
CC(=O)Nc1ccc(-c2ccnc3c2CC(C)(C(=O)NCc2ccc(F)c(F)c2)O3)cc1 (configuration not stated) | . | 14.6µM* | ? | 8.2µM* | i | .
N#C/C(=C(/O)c1ccc([N+](=O)[O-])s1)c1nc2ccccc2[nH]1 | -5.4% | ? | ? | ? | i | ?
CCOC(=O)c1c(C)n(C)c2ccc(OCC(O)CN3CCCCCC3)cc12 (configuration not stated) | 8.2% | -9.0% | -23.1% | i | i | 11.3%
CCc1ccc(NC(=S)Nc2cccc3cnccc23)cc1 | 1.6% | -2.6% | -4.6% | ? | 20.6µM* | 6.3%
C#CCOCCOCCOCCNc1nc(N2CCN(C(=O)CCCCCCCCCCNC(=O)Cn3cc(C[C@@H](C)O)nn3)CC2)nc(N2CCN(C(=O)CCCCCCCCCCNC(=O)[C@H](CO)n3cc(CCCSC)nn3)CC2)n1 | 6.51µM* | ? | -27.1% | i | ? | 8.3%
Cc1cc(C(=O)Nc2cnn(Cc3ccc(Cl)cc3Cl)c2)no1 | 13.4% | -28.9% | -13.4% | i | 13µM* | -0.8%
CC(=C/c1ccc(C(C)C)cc1)/C=N/NC(=O)c1ccncc1 | 20.6µM* | 12.4% | 11.4% | i | i | -3.8%
CSc1nc2ccc3nc(NC(=O)c4ccc(C)cc4)sc3c2s1 | -6.7% | 11.3% | 22.8% | i | i | -3.1%
Cc1ccc(Sc2nc(C)c([N+](=O)[O-])c(C)c2C#N)cc1 | ? | -11.1% | -1.8% | i | i | -37.4%
N#Cc1ccc(-c2ccccc2)nc1SCC(=O)c1cc2ccccc2oc1=O | 5.01µM* | ? | ? | i | i | ?
CCOC(=O)c1c(NC(=O)c2ccccc2Br)sc2c1CCc1ccccc1-2 | ? | 1.3% | 3.7% | i | 13µM* | 16.4µM*
NS(=O)(=O)c1ccc(NS(=O)(=O)c2ccc(NC(=O)c3ccc(-c4ccccc4)cc3)cc2)cc1 | 9.7% | -3.0% | -19.8% | i | i | 16.2%
O=C(Nc1ccccc1C(F)(F)F)c1cc2ccccc2o1 | -9.6% | 7.1% | 11.2% | i | i | -2.0%
COc1ccc(C2(C(=O)Nc3ccccc3)CCOCC2)cc1 | 20.1% | 18.1% | 20.6% | i | i | -5.1%
COc1ccc(-n2c(SCCC#N)nnc2-c2cc(Cl)ccc2OC)cc1Cl | 16.4µM* | 29.1µM* | ? | ? | ? | ?
CC(=O)/C(=N/Nc1ccccc1Cl)Sc1nnc(C(O)c2ccccc2)n1-c1ccccc1 (configuration not stated) | 0.6% | -0.2% | -1.2% | i | 16.4µM* | 0.9%
CCN(CC)c1ccc2c(C)c(Cl)c(=O)oc2c1 | 4.11µM* | -4.2% | -12.1% | i | i | ?
COc1cccc(/C=C/C(=O)c2cccc([N+](=O)[O-])c2)c1 | ? | 16.7% | 7.3% | ? | ? | ?
COc1cc2cc(CN(CCc3ccccc3C)C(=S)NCCCN3CCOCC3)c(=O)[nH]c2cc1OC | ? | -0.4% | 2.0% | i | i | 3.6%
O=C(CC1(O)C(=O)N(CCc2ccccc2)c2ccc(Br)cc21)c1ccccc1 (configuration not stated) | . | . | . | i | i | .
Cc1nc(SCc2ccc(OCCC(C)C)cc2)n[nH]1 | 12.6% | -4.9% | -3.3% | i | i | 23.1µM*
O=C1CC(N2CCN(Cc3ccccc3)CC2)C(=O)N1CCc1ccccc1 (configuration not stated) | 25.9µM* | 5.3% | 6.8% | i | i | -5.0%
C=CCN(c1ccccc1)S(=O)(=O)c1cccc(C(=O)NCC(c2ccccc2OC)N2CCCC2)c1 (configuration not stated) | 85.0% | ? | 23.1µM* | i | i | ?
COC(=O)c1sccc1NC(=O)c1ccc(OC)c([N+](=O)[O-])c1 | -1.0% | 18.7% | 20.0% | i | i | -4.4%
SMILES | MCF10A rereplic | HT1080 IDH1KD tx | HT1080NT lethal | KB-3-1 tox | KB-V1 cytotox | SW480 rerep
c1ccc(-n2nnnc2-n2nnc3ccccc32)cc1 | -6.2% | -2.8% | 1.4% | i | i | 1.2%[9.22 µM]
C[n+]1ccc(/C=C/c2cc[n+](C)c3ccccc23)c2ccccc21 | . | . | . | ? | i | .
O=C(Cn1c2ccccc2c(=O)c2cc([N+](=O)[O-])ccc21)Nc1ccccc1Cl | ? | 6.2% | -0.1% | i | i | 16.4µM*
Cc1ccc2c(c1)c1c3n2CCN(C(=O)C2CC2)C3CCC1 (configuration not stated) | 2.2% | 8.4% | -1.6% | i | i | -4.0%
COc1cccc(-n2nnnc2SCC(=O)Nc2ccc3c(c2)OCCO3)c1 | -1.4% | ? | 14.1µM* | i | i | -0.5%[9.22 µM]
N#Cc1c(NC(=O)CSc2ncc(-c3ccccc3)n2CC2CCCO2)sc2c1CCCC2 (configuration not stated) | ? | ? | ? | ? | 3.26µM* | 4.6%
Cc1ccc(C)c(CSc2nc3[nH]ncc3c(=O)[nH]2)c1 | ? | 1.84µM* | 1.3µM* | 1.16µM* | 0.517µM* | 3.66µM*
CCOc1ccc2c(C)c(Cl)c(=O)oc2c1 | -8.9% | -2.9% | -1.1% | i | i | -3.4%
C[n+]1cn(/N=C/c2ccccc2)c2ccccc21 | 7.7% | ? | -6.3% | i | i | 1.9%
CC12CCC(C(=O)Nc3ccc4c(c3)OCCO4)(OC1=O)C2(C)C (configuration not stated) | 3.4% | -2.5% | -7.4% | i | ? | -2.7%
CCc1nn2c(=O)cc(COC(=O)c3ccc(SC)cc3OC)nc2s1 | -6.5% | 14.3% | 10.5% | i | 10.3µM* | -6.5%
Cc1cc(C(=O)NNc2ccc(C)c(C)c2)no1 | 16.4µM* | 23.1µM* | ? | ? | ? | ?
CCOC(=O)/C=C(C)\C=C\c1c[nH]c2ccccc12 | 1.9% | ? | ? | i | i | -2.5%
O=C(CC(NC(=O)OCc1ccccc1)c1nn[nH]n1)OCc1ccccc1 (configuration not stated) | . | -5.4% | -0.7% | i | i | .
Cc1ccn2cc(CCNS(=O)(=O)c3ccc4c(c3)OCCO4)nc2c1 | -6.5% | 0.4% | 1.5% | i | i | -5.1%
COc1ccc(C(=O)Nc2ccc(Nc3ccccc3)cc2)cc1Br | 5.7% | -9.2% | -0.4% | i | i | -24.9%
COc1ccc(Sc2ccc(-c3nc4cnccn4c3NC3CCCCC3)cc2OC)cc1 | 3.26µM* | 9.0% | 4.8% | ? | ? | 18.4µM*
COc1ccc2c(c1)C(=O)C(=O)N2CC1COc2ccccc2O1 (configuration not stated) | ? | -26.7% | ? | 14.6µM* | ? | ?
